Most compounds without a hit are left out; they make up all but 12% or so of the library.
Cav32 inh = blocks human Cav3.2 T-type calcium channel | O95180 | Cav3.2-expressing cells, Fluo-4 calcium fluorescence FDSS; stronger effect = lower value | B-score at 10 µM | hit rate 4% among 100,000 | AID 449739;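 active = single-dose well whose peak fluorescence ratio is a statistical outlier from its plate by either plate-standardised score or position-corrected B-score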
D1 allo mod = allosteric modulators of human D1 dopamine receptor | P21728 | HEK293 D1, CRE-luciferase, dopamine EC30 potentiation; actives deviate in either direction | B-score at 10 µM | hit rate 5.9% among 58,000 | AID 641;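 active = luminescence count or its row- and column-corrected plate score outside the 99.7% band of the plate's sample wells, on either side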
PostGolgi ctrl = inhibits growth of the yeast control strain. efflux-deficient yeast background strain, growth absorbance A615, 16 h. inhibition, % at 10 µM. hit rate 5% among 98,000
PostGolgi yeast = growth inhibition of a yeast mutant, post-Golgi transport screen. post-Golgi transport phenotypic cell assay. inhibition, % at 10 µM. hit rate 0.9% among 98,000. AID 739;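 note: yeast cells grown in 1536-well plates; yeast grown about 18 h at 30C before absorbance read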
DAT uptake mod = human DAT dopamine uptake with cocaine, either direction; LLC-PK1 hDAT cells, [14C]-dopamine uptake with cocaine IC80; actives deviate in either direction; hit rate 1.3% among 110,000; B-score at 10 µM; Q01959;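 active = Z score or B-score, a plate-position-corrected score, falls beyond the plate's 99.7% confidence bounds, in either direction; inactive = both scores lie inside the 99.7% bounds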;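 note: scored against the spread of the other compound wells on the same plate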
PLAP act = activators of human placental alkaline phosphatase; activation fold at 20 µM; P05187; purified PLAP enzyme, luminescent substrate read-out; stronger effect = higher value; hit rate 1.2% among 96,000; in the data active = activation fold above about 2
The depositor's hits bear a star. Cut-off read from the data, not from the text of the source, unless noted: active = inhibition above about 30%; inactive = the rest.

COC(=O)c1sc2ncn(-n3c(C)ccc3C)c(=O)c2c1C was read as PostGolgi ctrl 7, PostGolgi yeast -4 and PLAP act 0.8.
Screening CCC(C)(C)n1nnnc1CN1CCc2ccccc21 returned Cav32 inh 0.79, PostGolgi ctrl 11, PostGolgi yeast -4, DAT uptake mod -0.15 and PLAP act 1.
CCCCCCNC(=O)N[C@@H](C(=O)NCCC[C@H]1CN2C(=NC[C@@H]2Cc2ccccc2)N1CCc1cccc(OC)c1)C(C)C was read as Cav32 inh -2.1 and DAT uptake mod -3*.
Screening O=C(NNC(=S)NC(=O)c1cccnc1)c1ccccc1 returned Cav32 inh -1.1, PostGolgi ctrl -7, PostGolgi yeast -9, DAT uptake mod 0.011 and PLAP act 2.1*.
`Cc1ccc(CNC(=O)Cn2c(=O)oc3ccccc32)o1` gave Cav32 inh 0.15, D1 allo mod 0.35, PostGolgi ctrl 40*, PostGolgi yeast 1, DAT uptake mod 0.65 and PLAP act 0.9.
`CC(C)(C)c1ccc(C(=O)Nc2ccc(N3CCOCC3)cc2)cc1` gave Cav32 inh -0.42, PostGolgi ctrl -4, PostGolgi yeast 6, DAT uptake mod 0.52 and PLAP act 0.9.
For O=C(Nc1cccc(C(F)(F)F)c1)C12CC3CC(CC(C3)C1)C2 the results were Cav32 inh -0.63 and DAT uptake mod -0.57.
Screening Cc1nnc(NC(=O)C2c3ccccc3Oc3ccccc32)s1 returned Cav32 inh -0.39 and DAT uptake mod -0.7.
`C=CCn1c(SCC(=O)Nc2nnc(CC)s2)nnc1-c1ccco1` gave Cav32 inh 1.4, D1 allo mod 1.5, PostGolgi ctrl 5, PostGolgi yeast 0, DAT uptake mod -1 and PLAP act 1.3.
COC(=O)C1=C(C(=O)OC)[C@@H]2Nc3ccccc3[C@@]23C[C@@H](C(=O)OC)N(C(C)=O)C3=N1 was read as Cav32 inh 0.86 and DAT uptake mod -0.068.
For CCN1CCN(Cc2ccc(NC(=O)c3ccc(C)c(NC(=O)c4csc(-c5ccncc5)n4)c3)cc2C(F)(F)F)CC1 the results were Cav32 inh 0.46 and DAT uptake mod 1.8*.
O=C(COc1ccc(Cl)cc1Cl)NCCCCc1ccccc1 was read as Cav32 inh -1.1, PostGolgi ctrl 42*, PostGolgi yeast -5, DAT uptake mod -0.15 and PLAP act 1.5.
Screening CC(C)(C)C(=O)[C@H]1[C@H](c2ccccc2)[C@@]2(N=C(c3ccccc3)OC2=O)C2c3ccccc3C=NN21 (stereo partly drawn) returned Cav32 inh -2.4, PostGolgi ctrl 37*, PostGolgi yeast -10, DAT uptake mod -0.36 and PLAP act 1.3.
CCC(C(=O)c1ccc(O)cc1)c1ccccc1 (stereo not drawn) was read as Cav32 inh -3.6, D1 allo mod -0.007, PostGolgi ctrl 36*, PostGolgi yeast 1, DAT uptake mod -1.4 and PLAP act 1.
Screening COc1ccccc1CNC(=O)CSc1nc(-c2ccccc2)cn1N returned Cav32 inh 0.68, D1 allo mod 0.043, PostGolgi ctrl 1, PostGolgi yeast 11, DAT uptake mod 0.33 and PLAP act 1.3.
CC(=O)c1c(C(C)=O)c(C)n(C2CCCCC2)c1C was read as Cav32 inh -0.18 and DAT uptake mod -0.47.
For Cc1ccc(N(CC(=O)NCCSCc2ccco2)S(C)(=O)=O)cc1 the results were Cav32 inh 0.3, PostGolgi ctrl -1, PostGolgi yeast -13, DAT uptake mod 0.045 and PLAP act 0.9.
For COc1ccc(Nc2nnc(SCc3cc([N+](=O)[O-])cc4c3OCOC4)s2)cc1 the results were Cav32 inh -0.057, PostGolgi ctrl 14, PostGolgi yeast 5, DAT uptake mod 0.76 and PLAP act 1.4.
O=c1[nH]c2cc3c(cc2cc1CN(Cc1nnnn1CC1CCCO1)C1CCCCC1)OCO3 (stereo not drawn) was read as PostGolgi ctrl 10, PostGolgi yeast 5 and PLAP act 1.1.
Cc1ccc2cc(CN(Cc3cccs3)C(=O)c3ccco3)c3nnnn3c2c1C was read as D1 allo mod 3.7*.
Screening COC(=O)c1cc(OC)c(OC)cc1NC(=O)CSc1ccccc1 returned Cav32 inh -3.2, PostGolgi ctrl 43*, PostGolgi yeast -1, DAT uptake mod -0.041 and PLAP act 1.4.
For CCCCCCOC(=O)Sc1nc2ccccc2o1 the results were Cav32 inh 0.4, D1 allo mod -0.92, PostGolgi ctrl 9, PostGolgi yeast 34*, DAT uptake mod -0.12 and PLAP act 1.1.
Screening O=c1cc(NCc2ccc3c(c2)OCO3)[nH]c(=O)n1-c1ccc(Cl)cc1 returned Cav32 inh -0.07, D1 allo mod -0.42, PostGolgi ctrl -1, PostGolgi yeast 17, DAT uptake mod -1.5 and PLAP act 1.
For Cc1ccc2nc(/C(C#N)=C\c3ccc(N4CCOCC4)o3)[nH]c2c1 the results were Cav32 inh -5* and DAT uptake mod -0.72.
COc1cc2c(O)c3c(c(-c4ccc5c(c4)OCO5)c2cc1OC)C(=O)OC3 was read as Cav32 inh -4.2*, D1 allo mod 0.64, PostGolgi ctrl 7, PostGolgi yeast -1, DAT uptake mod -0.28 and PLAP act 0.9.
`Cc1ccc(NC(=S)c2nc3ccccc3[nH]2)cc1` gave Cav32 inh 0.53, PostGolgi ctrl 51*, PostGolgi yeast 2, DAT uptake mod 1.4 and PLAP act 1.
For Cc1ccc(S(=O)(=O)N/N=C\c2cn(-c3ccccc3)nc2-c2ccccc2)cc1 the results were Cav32 inh -2.1, PostGolgi ctrl 4, PostGolgi yeast -1, DAT uptake mod 1.3 and PLAP act 1.5.
Screening CNC(=O)c1cc2c(=O)n3cc(C)ccc3nc2n(Cc2ccco2)c1=N returned D1 allo mod 0.55 and PLAP act 1.3.
For CCN(CC)C(=O)CN1C(=O)C2(OCC(C)(c3ccccc3)CO2)c2ccccc21 (stereo not drawn) the results were Cav32 inh -0.59, D1 allo mod 0.017, PostGolgi ctrl 31*, PostGolgi yeast 12, DAT uptake mod 0.44 and PLAP act 1.1.
Screening O=C(COC(=O)C1c2ccccc2Oc2ccccc21)Nc1ccc2c(c1)OCO2 returned Cav32 inh -4.3*, D1 allo mod -0.78, PostGolgi ctrl 20, PostGolgi yeast 5, DAT uptake mod -0.043 and PLAP act 0.7.
Screening O=C(NCCN1CCOCC1)c1ccc2ccccc2c1 returned PostGolgi ctrl -6, PostGolgi yeast -2 and PLAP act 0.9.
C=CCN1C(=Nc2cccnc2)SCC1(O)c1ccc(C)cc1 (stereo not drawn) was read as Cav32 inh -0.022, D1 allo mod -0.19, PostGolgi ctrl 43*, PostGolgi yeast 6, DAT uptake mod -1.2 and PLAP act 0.9.

Screening results from PubChem.
